In PubChem BioAssay AID2322 (Broad Institute, 2010):
The campaign covered roughly 27,000 compounds. About 120 (0.44%) were called active. The entries come from a sample that favours actives as a whole. Unmarked numbers belong to inactive results. Cut-off read from the data, not from the text of the source: active = inhibition above about 20%; inconclusive = no clear call, values can overlap the other calls; inactive = below that.

target: Serine/threonine-protein kinase 33 (Homo sapiens) (UniProt Q9BYT3); assay: STK33 kinase inhibitors, primary screen, biochemical, luminescence, ADP-Glo, MBP substrate (AID 2322); conditions: at 12.5 µM, hits give high values
Sequence (Q9BYT3 whole entry, looked up): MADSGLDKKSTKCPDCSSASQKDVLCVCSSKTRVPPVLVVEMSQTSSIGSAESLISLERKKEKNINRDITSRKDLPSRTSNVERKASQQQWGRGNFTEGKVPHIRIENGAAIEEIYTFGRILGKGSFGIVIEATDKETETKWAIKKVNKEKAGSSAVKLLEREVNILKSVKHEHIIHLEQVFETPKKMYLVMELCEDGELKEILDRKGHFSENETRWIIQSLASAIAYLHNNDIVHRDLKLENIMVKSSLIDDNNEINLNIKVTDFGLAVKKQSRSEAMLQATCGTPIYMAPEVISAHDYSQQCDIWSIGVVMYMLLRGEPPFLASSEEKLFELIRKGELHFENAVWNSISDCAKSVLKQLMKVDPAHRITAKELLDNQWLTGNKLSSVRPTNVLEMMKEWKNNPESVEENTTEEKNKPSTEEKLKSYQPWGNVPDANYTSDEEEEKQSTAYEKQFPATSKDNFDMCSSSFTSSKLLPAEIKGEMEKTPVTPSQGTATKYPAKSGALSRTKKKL

| SMILES | inhibition |
| --- | --- |
| COC(=O)c1ccc(NC(=O)CN(c2ccc(C)c(Cl)c2)S(C)(=O)=O)cc1 | -2.86% |
| O=C(CSc1nc2c(c(C(F)(F)F)n1)CCCC2)N1c2ccccc2Sc2ccccc21 | 2.75% |
| C[C@H]1CN([C@@H](C)CO)C(=O)c2cc(NC(=O)CCN3CCOCC3)ccc2O[C@@H]1CN(C)C(=O)Nc1ccc(C(F)(F)F)cc1 | -0.787% |
| O=C(c1cc([N+](=O)[O-])ccc1NCc1cccnc1)N1CCOCC1 | 0.472% |
| O=[N+]([O-])c1ccccc1-c1ccc(CN2CCN3CCCC3C2C2CCCCC2)o1 (stereo not given) | -1.45% |
| CCn1c(SCC(=O)Nc2cc(Cl)c(Cl)cc2Cl)nnc1-c1cc(Br)ccc1O | -2.32% |
| CCc1ccccc1NC(=O)COc1cc(O)c2c(=O)cc(-c3ccccc3)oc2c1 | 6.95% |
| O=C1c2ccccc2C(=O)N1CCCc1nc2ccccc2c(=O)n1-c1nc2ccccc2s1 | -0.682% |
| CS(=O)(=O)N(CC(=O)Nc1ccc(F)cc1F)c1cc(Cl)c(Cl)cc1Cl | -1.13% |
| COc1ccc(C(=O)N(Cc2nc(-c3ccccc3)no2)C(C)C)cc1[N+](=O)[O-] | -9.54% |
| C[C@@H]1CN([C@@H](C)CO)C(=O)Cc2cc(NC(=O)C3CCCCC3)ccc2O[C@@H]1CN(C)Cc1ccncc1 | 0.459% |
| O=C(NCc1ccco1)c1ccc2c(c1)C(=O)N(Cc1cccnc1)C2=O | -0.956% |
| COc1ccc(N2C(=O)CC(SCC(=O)Nc3ccccc3F)C2=O)cc1 (stereo not given) | 0.679% |
| CN(CC(=O)Nc1c(F)cccc1F)S(=O)(=O)c1ccc(Cl)cc1 | 0.176% |
| C[C@@H]1CN([C@H](C)CO)C(=O)Cc2cc(NC(=O)Nc3ccc4c(c3)OCO4)ccc2O[C@@H]1CN(C)C(=O)Nc1ccccc1 | 0.707% |
| CS(=O)(=O)N(CC(=O)NC1CC1)c1ccc(Cl)c(C(F)(F)F)c1 | -1.46% |
| CN(CC(=O)Nc1ccc(Br)cc1)S(=O)(=O)c1ccc2ccccc2c1 | -0.268% |
| Cc1ccc(NC(=O)CSc2nc3ccccc3s2)cc1[N+](=O)[O-] | 1.36% |
| COc1ccc(N(CC(=O)Nc2cccnc2)S(C)(=O)=O)c(OC)c1 | 1.05% |
| Cc1cccc(C)c1NC(=O)CSc1nc(O)cc(=O)[nH]1 | -1.7% |
| O=C(CCn1nc(-c2ccccc2)c2ccccc2c1=O)Nc1cccc(Br)c1 | 8.57% |
| Cc1ccc2nc(-c3ccc(Cl)c(NC(=O)COc4ccc(Br)cc4)c3)oc2c1 | 0.49% |
| COc1cc2c(cc1NC(=O)C1CCC(=O)N1S(=O)(=O)c1ccc(C)cc1)oc1ccccc12 (stereo not given) | -1.01% |
| COc1cc(-c2nc3ccccc3s2)ccc1OCC(=O)Nc1ccc(C)cc1 | 1.24% |
| Cc1ccc(OCC(=O)Nc2cccc(NC(=O)c3ccco3)c2)cc1C | 3.45% |

| SMILES | inhibition |
| --- | --- |
| COc1cccc(NC(=O)CCC(=O)O)c1 | -2.64% |
| Cc1ccc2oc3c(c(=O)c2c1)C(c1ccc([N+](=O)[O-])cc1)N(CCCN1CCOCC1)C3=O (stereo not given) | -0.738% |
| O=C(NCCN1CCOCC1)C(=O)NCC1COc2ccccc2O1 (stereo not given) | 2.08% |
| Cc1cc(C)cc(NC(=O)CSc2nnc(-c3ccncc3)n2-c2ccccc2)c1 | -3.15% |
| COc1cccc(NC(=O)N(C)C[C@@H]2OCc3cn(nn3)CCCC(=O)N([C@@H](C)CO)C[C@H]2C)c1 | -4.73% |
| O=C(CSc1nnc(-c2ccncc2)n1-c1ccccc1)Nc1ccc(OC(F)(F)F)cc1 | 1.66% |
| C[C@@H]1CN([C@@H](C)CO)C(=O)CCCn2cc(nn2)CO[C@@H]1CN(C)S(=O)(=O)c1cccc(F)c1 | -2.04% |
| Cc1cccc(NC(=O)CSc2nnc3c4ccccc4nc(-c4ccccc4)n23)c1 | -2.64% |
| CCN(CC)C(=O)c1ccc(O)c(OC)c1 | 1.6% |
| C[C@H](CO)N1C[C@H](C)[C@H](CN(C)S(=O)(=O)c2cccc(F)c2)OCc2cnnn2CCCC1=O | 1.75% |
| C[C@@H]1CN([C@H](C)CO)C(=O)Cc2cc(NS(C)(=O)=O)ccc2O[C@@H]1CN(C)C(=O)Nc1ccc2c(c1)OCO2 | 1.61% |
| CCOc1ccccc1NC(=O)C1C(C(=O)O)C2C=CC1C21CC1 (stereo not given) | -4.9% |
| C[C@@H]1CN([C@@H](C)CO)C(=O)CCCn2cc(nn2)CO[C@@H]1CN(C)S(=O)(=O)c1ccccc1C#N | -7.04% |
| C[C@@H]1CN([C@@H](C)CO)C(=O)Cc2cc(NC(=O)Nc3ccc4c(c3)OCO4)ccc2O[C@@H]1CN(C)CC1CCCCC1 | 1.59% |
| C[C@H](CO)N1C[C@H](C)[C@H](CN(C)C)Oc2ncc(/C=C/c3ccccc3)cc2C1=O | -3.66% |
| CS(=O)(=O)N(CC(=O)Nc1ccc2ccccc2c1)c1cc(Cl)c(Cl)cc1Cl | 0.303% |
| Cc1ccc(S(=O)(=O)N(C)CC(=O)Nc2cccc(F)c2)cc1 | -1.04% |
| CN1CCN(S(=O)(=O)c2ccc(NC(=O)C3CC=CCC3C(=O)O)cc2)CC1 (stereo not given) | -6.02% |
| C(=C\c1nn2c(C3COc4ccccc4O3)nnc2s1)/c1ccccc1 (stereo not given) | -1.1% |
| CNC[C@H]1OCc2cnnn2CCCC(=O)N([C@H](C)CO)C[C@@H]1C | 2.08% |
| COc1cc(Cl)c(C)cc1NC(=O)CSc1nnnn1-c1ccccc1 | -5.72% |
| CN(CC(=O)Nc1ccc(Cl)c(Cl)c1)S(=O)(=O)c1ccc2ccccc2c1 | 0.105% |
| CS(=O)(=O)CCC(C(=O)N1CCOCC1)N1C(=O)c2ccc(Br)cc2C1=O (stereo not given) | -0.215% |
| COc1c(O)cc2oc(-c3ccc(O)c(O)c3)cc(=O)c2c1O | 39.8% (active) |
| O=C(CN1C(=O)COc2ccc(Cl)cc21)Nc1ccc(N2CCOCC2)cc1 | 6.98% |
